USP1 inh – Inhibitors of USP1/UAF1: Primary Screen. Potency, µM (titrated, usually from 57.1 µM), inactives show top-dose activity change, negative = inhibition, usual class: inhibitors. recombinant USP1/UAF1, Ub-Rhodamine cleavage fluorescence. AID 743255, 2014. 0.23% of 390,000 active; further: on the % scale 0 is the no-effect control and ±100 the full control effect; nearly all actives have a fitted effect of over 60% in size
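Step one: compound is pinned into 1nM USP1/UAF1 in HEPES pH 7.8 buffer with TCEP. Step two: 15 min room-temperature incubation. Step three: Ub-Rho (150nM final) starts cleavage, tracked by fluorescence over six one-minute reads.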
EPAC1 antag – qHTS for Antagonist of cAMP-regulated guanine nucleotide exchange factor 3 (EPAC1): primary screen | Rap guanine nucleotide exchange factor 3 (Homo sapiens), O95398 | EPAC1 GEF assay, Rap1b-BODIPY-GDP exchange fluorescence | 0.14% of 360,000 active | Potency, µM (titrated, usually from 115 µM), inactives show at the top dose activity change, negative = inhibition, actives largely listed as inhibitors | AID 720709, 2013;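 further: plate controls were vehicle for no effect and positive control for full effect; nearly all actives have a fitted effect of over 50% in size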
EPAC2 antag – qHTS for Antagonist of cAMP-regulated guanine nucleotide exchange factor 2 (EPAC2): primary screen; Rap guanine nucleotide exchange factor 4 (Homo sapiens), Q8WZA2; EPAC2 GEF exchange of Rap1B-BODIPY-GDP, fluorescence; Potency, µM (highest dose often 114 µM), for the others: at the top dose activity, negative = inhibition, usual class: inhibitors; 0.18% of 360,000 active; further: on the % scale 0 is the no-effect control and ±100 the full control effect; nearly all actives have a fitted effect of over 45% in size
VDR inh – Inhibitors of the vitamin D receptor (VDR): qHTS | VDR-SRC2-3 peptide fluorescence polarization, 2 h | Potency, µM, for inactives: max response, negative = inhibition, hits mostly inhibitors | 0.93% of 400,000 active | AID 504847, 2011; further: on the % scale 0 is the no-effect control and ±100 the full control effect
Target sequence (P11473 whole entry, looked up): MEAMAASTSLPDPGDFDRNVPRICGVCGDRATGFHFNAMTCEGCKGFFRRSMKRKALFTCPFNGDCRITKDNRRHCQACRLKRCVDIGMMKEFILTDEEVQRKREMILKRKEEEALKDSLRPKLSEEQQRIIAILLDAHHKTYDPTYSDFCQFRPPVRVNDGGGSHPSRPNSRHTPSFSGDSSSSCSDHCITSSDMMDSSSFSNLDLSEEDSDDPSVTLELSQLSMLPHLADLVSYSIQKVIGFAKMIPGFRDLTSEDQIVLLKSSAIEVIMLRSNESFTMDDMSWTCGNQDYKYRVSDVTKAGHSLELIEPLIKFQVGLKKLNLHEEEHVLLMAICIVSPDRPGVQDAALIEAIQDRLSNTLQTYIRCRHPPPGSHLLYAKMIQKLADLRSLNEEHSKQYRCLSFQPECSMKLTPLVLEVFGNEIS
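Signal is fluorescence polarization, reporting how far test compounds block the interaction of VDR with the SRC2-3 coregulator peptide after a 2 h room-temperature incubation.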
EPAC1 agonist – qHTS for Agonist of cAMP-regulated guanine nucleotide exchange factor 3 (EPAC1): primary screen; Rap guanine nucleotide exchange factor 3 (Homo sapiens), O95398; EPAC1 agonist qHTS, biochemical assay; response scale: 100% = response to 6.5 mM cAMP; Potency, µM (series often up to 154 µM), without a hit: at the highest dose activation, actives largely listed as activators; 0.073% of 360,000 active; further: nearly all actives have a fitted effect of over 60% in size
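Compounds were pinned as a concentration titration into mixtures of EPAC1 (100 nM), BODIPY-GDP-loaded Rap1B (250 nM) and GDP (50 uM). After 5 min at room temperature, fluorescence was followed for 30 min; activity was scaled to 6.5 mM cAMP.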
EPAC2 agonist – qHTS for Agonist of cAMP-regulated guanine nucleotide exchange factor 4 (EPAC2): primary screen; 0.079% of 360,000 active; EPAC2 activation, biochemical qHTS; response scale: 100% = 6.5 mM cAMP response; Rap guanine nucleotide exchange factor 4 (Homo sapiens), Q8WZA2; AID 720711, 2013; Potency, µM (series often up to 154 µM), inactives show at the top dose activation, usual class: activators; further: nearly all actives have a fitted effect of over 50% in size
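Readout is BODIPY fluorescence (480 nm excitation, 540 nm emission), which falls as labeled GDP is exchanged off Rap1B. EPAC2 at 100 nM acted on 250 nM RAP1B-BODIPY-GDP with 50 uM GDP present.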
The depositor's hits bear a star; [ ] = dose if it differs, or a comment. Sampled rows, rich in hits. Any-hit rate of the full collection: about 1.2%. The call rests on the fitted dose curve; in most records, active means well fitted curve in the direction sought with a large enough effect; inconclusive means small, poorly fitted or top-dose-only effect, or another doubt; inactive means no such curve, though single readings can be large; an effect the other way counts as inactive or inconclusive. Potency means the concentration at half of the fitted maximal effect.

Screening O=C(O)c1[nH]c2ccccc2c1C(c1cc(Cl)cc([N+](=O)[O-])c1O)c1c(C(=O)O)[nH]c2ccccc12 returned USP1 inh 32µM*, EPAC1 antag 25µM*, EPAC2 antag -7%, VDR inh 79µM*, EPAC1 agonist -5% and EPAC2 agonist -4%.
Screening Nc1sc2c(c1C(=O)NC1CC1)CCCC2 returned USP1 inh -27%, EPAC1 antag 15%, EPAC2 antag 5%, VDR inh 79µM*, EPAC1 agonist 10% and EPAC2 agonist 6%.
`CCOC(=O)c1nn(-c2ccccc2)c(=O)c2c(N)scc12` gave USP1 inh 18µM*, EPAC1 antag 0%, EPAC2 antag -7%, VDR inh 24%, EPAC1 agonist 1% and EPAC2 agonist -1%.
Screening CSCC[C@H](NC(=O)[C@H](CC(C)C)NC(=O)CNC(=O)[C@H](Cc1ccc(O)cc1)NC(=O)[C@H](Cc1ccccc1)NC(=O)[C@H](CCC(N)=O)NC(=O)[C@H](CCC(N)=O)NC(=O)[C@@H]1CCCN1C(=O)[C@H](CCCCN)NC(=O)[C@@H]1CCCN1C(=O)[C@@H](N)CCCN=C(N)N)C(N)=O returned VDR inh -11%.
`OC(CN1CCN(C(c2ccccc2)c2ccccc2)CC1)c1ccc(Br)cc1` (stereo unspecified) gave USP1 inh -18%, EPAC1 antag -7%, EPAC2 antag 1%, VDR inh -11%, EPAC1 agonist -8% and EPAC2 agonist 4%.
Screening Cc1cc(C)nc(Sc2nc(Cl)nc(N(c3ccccc3)c3ccccc3)n2)n1 returned USP1 inh -5%, EPAC1 antag -14%, EPAC2 antag -4%, VDR inh 22µM*, EPAC1 agonist 5% and EPAC2 agonist 0%.
For N#CC1=C(N)C2=CCCC[C@H]2[C@H](c2ccccc2)C1(C#N)C#N the results were USP1 inh -17%, EPAC1 antag -15%, EPAC2 antag 0%, VDR inh 79µM*, EPAC1 agonist 18% and EPAC2 agonist 19%.
Nc1ncnc2c1[nH]c(=S)n2C1OC(CO)C(O)C1O (stereo unspecified) was read as VDR inh -2%.
Screening CN1CCN(C2=C(Cl)C(=O)c3ccccc3C2=O)CC1 returned USP1 inh 3.5µM*, EPAC1 antag 28µM*, EPAC2 antag inconclusive, VDR inh 50µM*, EPAC1 agonist 5% and EPAC2 agonist 26%.
Screening CC(=O)Nc1ccc(NCc2cccs2)cc1 returned USP1 inh -6%, EPAC1 antag -5%, EPAC2 antag 13%, VDR inh -11%, EPAC1 agonist 10% and EPAC2 agonist 6%.
CCc1nnc(NC(=O)c2ccc(S(C)(=O)=O)cc2)s1 was read as USP1 inh -26%, EPAC1 antag -6%, EPAC2 antag 3%, VDR inh 20µM*, EPAC1 agonist 14% and EPAC2 agonist 1%.
Screening O=C1CC2(CCCC2)CC(=O)N1CCCCNCC1COc2ccccc2O1 (stereo unspecified) returned VDR inh -1%.
For CC(=O)N1c2ccccc2Oc2cc3ccccc3cc21 the results were USP1 inh -4%, EPAC1 antag inconclusive, EPAC2 antag -9%, VDR inh -9%, EPAC1 agonist 16% and EPAC2 agonist 19%.
For CCOc1ccc(C=C2SC(=O)N(CCN)C2=O)cc1 the results were VDR inh 4%.
`CC1CCC(C(C)C)C(P(=O)(c2ccccc2)c2ccccc2)C1` (stereo unspecified) gave VDR inh 1%.
O=C(O)C1=CC(=C(c2ccc(O)c(C(=O)O)c2)c2ccc(O)c(C(=O)O)c2)C=CC1=O was read as VDR inh 8.9µM*.
`C=C(CN(C)C)C(=O)c1ccc(OC2OC(COC(C)=O)C(OC(C)=O)C(OC(C)=O)C2OC(C)=O)cc1` (stereo unspecified) gave USP1 inh 3%, EPAC1 antag -7%, EPAC2 antag -10%, VDR inh 40µM*, EPAC1 agonist -8% and EPAC2 agonist -19%.
`CC(=O)N1c2ccccc2C(=O)C1N1CCN(c2cc(Cl)ccc2C)CC1` (stereo unspecified) gave USP1 inh inconclusive and VDR inh 17%.
For Cn1cccc1/C=C1\CCC/C(=C\c2cccn2C)C1=O the results were USP1 inh 22µM*, EPAC1 antag 19%, EPAC2 antag inconclusive, VDR inh -18%, EPAC1 agonist 100µM* and EPAC2 agonist -21%.
For CC(C)CC(NC(=O)CC12CC3CC(CC(C3)C1)C2)C(=O)NC1=NCCS1 (stereo unspecified) the results were USP1 inh -18%, EPAC1 antag -10%, EPAC2 antag 3%, VDR inh 71µM*, EPAC1 agonist -2% and EPAC2 agonist -2%.
CN(C)S(=O)(=O)c1cccc(C(=O)Nc2cc(S(=O)(=O)N3CCOCC3)ccc2N2CCCC2)c1 was read as USP1 inh -25%, EPAC1 antag -9%, EPAC2 antag 1%, VDR inh 45µM*, EPAC1 agonist -4% and EPAC2 agonist 2%.
Nc1ncc(S(=O)(=O)Nc2ccc(F)cc2F)cn1 was read as USP1 inh -14% and VDR inh 0%.
N#Cc1c(Nc2ccccc2)sc(C(=O)c2ccccc2)c1N was read as USP1 inh -2%, EPAC1 antag 3%, EPAC2 antag 35µM*, VDR inh 0%, EPAC1 agonist 3% and EPAC2 agonist 1%.
Screening C=CCN(CC=C)Cc1cc(=O)oc2cc(OC)c(Cl)cc12 returned EPAC1 antag -20%, EPAC2 antag 32µM*, EPAC1 agonist -4% and EPAC2 agonist 14%.
CCn1c(=O)n(C2=C(CO)CN(CC3CCCCCCC3)CC2)c2ccccc21 was read as VDR inh -9%.
For Cc1ccccc1NC(=S)Nn1cnnc1 the results were USP1 inh -3%, EPAC1 antag -22%, EPAC2 antag 6%, VDR inh inconclusive, EPAC1 agonist 5% and EPAC2 agonist 9%.
